# In ChEMBL document CHEMBL1961873, “Compounds: GSK PKIS; Assays: Nanosyn kinase panel” (2012):
# Experiments:
# [1] = target: T1, 3-phosphoinositide-dependent protein kinase 1 (Homo sapiens) (UniProt O15530); details: at 0.1 µM;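 further: values are mean inhibition of PDK1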
# T1 sequence (whole entry): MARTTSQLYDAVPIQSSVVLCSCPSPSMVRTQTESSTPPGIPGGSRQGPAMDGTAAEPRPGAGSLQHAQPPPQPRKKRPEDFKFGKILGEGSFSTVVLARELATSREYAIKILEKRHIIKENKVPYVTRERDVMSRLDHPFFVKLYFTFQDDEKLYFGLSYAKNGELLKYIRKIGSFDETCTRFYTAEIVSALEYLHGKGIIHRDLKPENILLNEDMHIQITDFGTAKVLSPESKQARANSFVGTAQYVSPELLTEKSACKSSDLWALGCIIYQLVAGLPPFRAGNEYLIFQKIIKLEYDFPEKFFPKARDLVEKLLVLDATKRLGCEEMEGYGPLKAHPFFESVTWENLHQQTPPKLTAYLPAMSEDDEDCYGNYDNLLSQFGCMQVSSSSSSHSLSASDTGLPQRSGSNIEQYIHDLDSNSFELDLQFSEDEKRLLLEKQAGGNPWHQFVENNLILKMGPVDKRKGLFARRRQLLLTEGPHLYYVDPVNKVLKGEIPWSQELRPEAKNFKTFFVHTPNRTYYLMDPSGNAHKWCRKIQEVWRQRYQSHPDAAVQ
# [2] = target: cAMP-dependent protein kinase catalytic subunit alpha (Homo sapiens) (UniProt P17612); details: at 0.1 µM
# [3] = target: Protein kinase C alpha type (Homo sapiens) (UniProt P17252); details: at 0.1 µM
# [4] = target: Protein kinase C alpha type (Homo sapiens) (UniProt P17252); details: at 1 µM
# [5] = target: Protein kinase C beta type (Homo sapiens) (UniProt P05771); details: at 0.1 µM
# [6] = target: Protein kinase C beta type (Homo sapiens) (UniProt P05771); details: at 1 µM
# [7] = target: Protein kinase C eta type (Homo sapiens) (UniProt P24723); details: at 0.1 µM
# [8] = target: Protein kinase C eta type (Homo sapiens) (UniProt P24723); details: at 1 µM
# [9] = target: Protein kinase C gamma type (Homo sapiens) (UniProt P05129); details: at 0.1 µM
# [10] = target: Protein kinase C gamma type (Homo sapiens) (UniProt P05129); details: at 1 µM
# [11] = target: T2, Protein kinase C iota type (Homo sapiens) (UniProt P41743); details: at 0.1 µM
# T2 sequence (whole entry): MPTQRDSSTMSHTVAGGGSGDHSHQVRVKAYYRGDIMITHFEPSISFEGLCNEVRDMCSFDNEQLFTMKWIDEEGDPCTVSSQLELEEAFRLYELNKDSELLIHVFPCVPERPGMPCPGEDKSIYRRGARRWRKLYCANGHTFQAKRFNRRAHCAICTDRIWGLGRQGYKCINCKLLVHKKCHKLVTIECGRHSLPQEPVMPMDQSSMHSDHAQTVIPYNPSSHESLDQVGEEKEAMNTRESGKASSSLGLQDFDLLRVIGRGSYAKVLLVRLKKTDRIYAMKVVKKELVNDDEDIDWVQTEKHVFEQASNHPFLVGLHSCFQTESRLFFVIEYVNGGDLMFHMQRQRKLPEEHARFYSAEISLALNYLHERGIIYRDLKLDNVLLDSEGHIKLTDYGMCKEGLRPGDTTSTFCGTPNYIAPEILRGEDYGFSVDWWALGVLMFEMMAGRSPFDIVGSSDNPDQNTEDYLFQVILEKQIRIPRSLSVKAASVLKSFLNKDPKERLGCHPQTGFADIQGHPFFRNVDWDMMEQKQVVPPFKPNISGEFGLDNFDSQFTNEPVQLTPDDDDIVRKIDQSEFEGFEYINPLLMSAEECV
# [12] = target: T2, Protein kinase C iota type (Homo sapiens); details: at 1 µM
# [13] = target: Protein kinase C theta type (Homo sapiens) (UniProt Q04759); details: at 0.1 µM
# [14] = target: Protein kinase C theta type (Homo sapiens) (UniProt Q04759); details: at 1 µM
# [15] = target: Protein kinase C beta type (Homo sapiens) (UniProt P05771); details: at 0.1 µM; remark: listed apart in the source
# [16] = target: Protein kinase C beta type (Homo sapiens) (UniProt P05771); details: at 1 µM; remark: listed apart in the source
# [17] = target: T3, Serine/threonine-protein kinase D1 (Homo sapiens) (UniProt Q15139); details: at 0.1 µM
# T3 sequence (whole entry): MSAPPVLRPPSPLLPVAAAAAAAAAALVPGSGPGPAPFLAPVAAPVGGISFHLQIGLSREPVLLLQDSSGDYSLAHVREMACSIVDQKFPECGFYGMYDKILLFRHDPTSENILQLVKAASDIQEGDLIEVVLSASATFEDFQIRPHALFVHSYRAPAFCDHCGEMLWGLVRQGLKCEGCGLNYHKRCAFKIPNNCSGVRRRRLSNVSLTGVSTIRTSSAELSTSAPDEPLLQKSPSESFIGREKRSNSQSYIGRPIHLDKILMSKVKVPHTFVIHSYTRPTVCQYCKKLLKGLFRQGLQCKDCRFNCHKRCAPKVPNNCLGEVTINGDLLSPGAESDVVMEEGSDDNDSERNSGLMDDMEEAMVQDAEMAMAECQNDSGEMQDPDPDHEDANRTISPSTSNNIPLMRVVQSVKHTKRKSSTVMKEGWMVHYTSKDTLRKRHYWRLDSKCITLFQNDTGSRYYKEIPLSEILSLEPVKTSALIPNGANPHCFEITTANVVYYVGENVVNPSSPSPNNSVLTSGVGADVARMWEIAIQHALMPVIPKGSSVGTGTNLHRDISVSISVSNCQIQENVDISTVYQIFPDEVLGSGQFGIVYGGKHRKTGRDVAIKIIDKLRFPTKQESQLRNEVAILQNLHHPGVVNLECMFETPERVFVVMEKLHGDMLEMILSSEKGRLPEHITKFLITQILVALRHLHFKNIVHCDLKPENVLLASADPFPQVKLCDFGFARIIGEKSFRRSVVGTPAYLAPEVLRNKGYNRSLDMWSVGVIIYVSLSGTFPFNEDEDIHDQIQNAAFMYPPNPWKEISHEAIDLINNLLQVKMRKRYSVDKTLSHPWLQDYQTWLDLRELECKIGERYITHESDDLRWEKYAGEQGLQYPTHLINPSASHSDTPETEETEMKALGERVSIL
# [18] = target: T3, Serine/threonine-protein kinase D1 (Homo sapiens); details: at 1 µM
# [19] = target: T4, Serine/threonine-protein kinase D2 (Homo sapiens) (UniProt Q9BZL6); details: at 0.1 µM;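 further: reported percent inhibition values are means, part of the GSK PKIS kinase panel screen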
# T4 sequence (whole entry): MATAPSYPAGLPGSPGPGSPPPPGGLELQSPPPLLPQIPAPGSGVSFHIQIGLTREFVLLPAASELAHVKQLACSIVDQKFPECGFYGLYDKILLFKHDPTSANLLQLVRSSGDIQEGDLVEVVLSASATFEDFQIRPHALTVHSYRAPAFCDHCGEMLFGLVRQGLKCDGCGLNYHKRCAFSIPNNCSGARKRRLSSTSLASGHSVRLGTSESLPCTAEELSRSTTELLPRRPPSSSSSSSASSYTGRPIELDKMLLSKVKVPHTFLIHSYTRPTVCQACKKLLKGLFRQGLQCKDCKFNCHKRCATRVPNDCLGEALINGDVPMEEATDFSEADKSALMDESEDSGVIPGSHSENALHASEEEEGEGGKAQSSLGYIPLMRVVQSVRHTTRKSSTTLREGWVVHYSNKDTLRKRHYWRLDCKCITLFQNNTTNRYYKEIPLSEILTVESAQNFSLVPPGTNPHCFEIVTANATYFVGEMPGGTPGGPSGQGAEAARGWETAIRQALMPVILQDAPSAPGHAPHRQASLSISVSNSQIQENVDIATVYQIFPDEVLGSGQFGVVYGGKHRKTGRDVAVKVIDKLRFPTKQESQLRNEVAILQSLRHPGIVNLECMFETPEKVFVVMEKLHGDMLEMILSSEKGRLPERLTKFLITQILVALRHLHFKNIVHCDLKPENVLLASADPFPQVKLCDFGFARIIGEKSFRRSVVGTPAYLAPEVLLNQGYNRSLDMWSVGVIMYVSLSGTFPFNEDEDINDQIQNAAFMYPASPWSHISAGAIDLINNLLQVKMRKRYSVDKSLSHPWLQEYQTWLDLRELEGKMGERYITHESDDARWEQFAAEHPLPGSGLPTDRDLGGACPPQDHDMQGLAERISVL
# [20] = target: cAMP-dependent protein kinase catalytic subunit alpha (Homo sapiens) (UniProt P17612); details: at 1 µM
# Protein kinase C eta type (Homo sapiens), sequence (P24723 whole entry): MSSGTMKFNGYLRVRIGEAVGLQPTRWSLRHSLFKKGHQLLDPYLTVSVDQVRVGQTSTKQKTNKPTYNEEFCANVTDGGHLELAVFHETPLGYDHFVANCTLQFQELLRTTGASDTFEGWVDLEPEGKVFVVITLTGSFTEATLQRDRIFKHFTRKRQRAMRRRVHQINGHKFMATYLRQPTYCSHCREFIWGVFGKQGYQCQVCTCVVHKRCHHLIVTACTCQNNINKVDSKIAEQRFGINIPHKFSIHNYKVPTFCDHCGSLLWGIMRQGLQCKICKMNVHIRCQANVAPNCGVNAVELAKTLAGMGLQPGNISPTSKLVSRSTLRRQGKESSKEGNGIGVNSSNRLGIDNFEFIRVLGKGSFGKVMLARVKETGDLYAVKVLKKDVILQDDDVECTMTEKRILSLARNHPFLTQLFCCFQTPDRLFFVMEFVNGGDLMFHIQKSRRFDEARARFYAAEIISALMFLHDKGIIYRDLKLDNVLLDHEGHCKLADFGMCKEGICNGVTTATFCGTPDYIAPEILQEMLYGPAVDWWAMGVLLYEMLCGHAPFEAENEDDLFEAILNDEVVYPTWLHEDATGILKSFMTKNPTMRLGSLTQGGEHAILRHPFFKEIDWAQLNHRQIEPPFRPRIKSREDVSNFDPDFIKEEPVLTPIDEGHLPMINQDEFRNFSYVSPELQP
# Protein kinase C beta type (Homo sapiens), sequence (P05771 2-671 limits assumed): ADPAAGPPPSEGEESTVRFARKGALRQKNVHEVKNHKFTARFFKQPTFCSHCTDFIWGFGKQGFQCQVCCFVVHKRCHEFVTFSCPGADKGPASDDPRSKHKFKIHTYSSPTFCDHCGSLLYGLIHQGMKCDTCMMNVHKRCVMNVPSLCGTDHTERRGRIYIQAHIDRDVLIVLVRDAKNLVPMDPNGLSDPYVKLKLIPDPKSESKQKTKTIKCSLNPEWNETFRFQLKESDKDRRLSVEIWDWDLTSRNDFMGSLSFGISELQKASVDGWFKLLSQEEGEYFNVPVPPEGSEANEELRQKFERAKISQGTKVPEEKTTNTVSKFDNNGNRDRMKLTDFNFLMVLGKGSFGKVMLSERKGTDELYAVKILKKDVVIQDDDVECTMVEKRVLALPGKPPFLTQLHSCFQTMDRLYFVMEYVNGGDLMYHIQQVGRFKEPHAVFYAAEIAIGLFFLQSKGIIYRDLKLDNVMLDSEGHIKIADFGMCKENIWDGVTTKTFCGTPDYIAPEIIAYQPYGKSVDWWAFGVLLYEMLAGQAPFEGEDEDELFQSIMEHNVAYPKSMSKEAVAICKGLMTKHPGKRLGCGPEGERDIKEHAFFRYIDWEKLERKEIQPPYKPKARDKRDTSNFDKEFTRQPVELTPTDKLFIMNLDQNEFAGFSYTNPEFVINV
# Protein kinase C theta type (Homo sapiens), sequence (Q04759 whole entry, looked up): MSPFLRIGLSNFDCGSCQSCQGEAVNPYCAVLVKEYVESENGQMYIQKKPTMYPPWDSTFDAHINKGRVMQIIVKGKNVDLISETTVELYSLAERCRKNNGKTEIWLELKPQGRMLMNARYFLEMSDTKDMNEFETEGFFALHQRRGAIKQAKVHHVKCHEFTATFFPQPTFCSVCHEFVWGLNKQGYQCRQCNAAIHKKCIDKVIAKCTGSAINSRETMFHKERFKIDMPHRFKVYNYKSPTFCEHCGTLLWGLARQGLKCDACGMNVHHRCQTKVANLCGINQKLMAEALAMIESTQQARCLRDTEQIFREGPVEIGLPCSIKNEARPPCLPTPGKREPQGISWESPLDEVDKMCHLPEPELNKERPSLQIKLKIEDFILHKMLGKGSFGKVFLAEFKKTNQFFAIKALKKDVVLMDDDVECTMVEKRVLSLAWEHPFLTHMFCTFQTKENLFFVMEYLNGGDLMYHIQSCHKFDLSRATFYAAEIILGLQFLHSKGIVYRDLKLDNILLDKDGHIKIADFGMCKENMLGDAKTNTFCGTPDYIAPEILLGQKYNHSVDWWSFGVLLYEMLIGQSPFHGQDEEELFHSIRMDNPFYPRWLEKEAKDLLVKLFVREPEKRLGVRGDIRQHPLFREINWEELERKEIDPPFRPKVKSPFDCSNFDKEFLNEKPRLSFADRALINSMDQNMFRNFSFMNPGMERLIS
Compound,inhibition [1],inhibition [2],inhibition [3],inhibition [4],inhibition [5],inhibition [6],inhibition [7],inhibition [8],inhibition [9],inhibition [10],inhibition [11],inhibition [12],inhibition [13],inhibition [14],inhibition [15],inhibition [16],inhibition [17],inhibition [18],inhibition [19],inhibition [20]
CCn1c(-c2nonc2N)nc2c(C#CC(C)(C)O)ncc(OCC3CCNCC3)c21,2.18%,44.1%,-1.9%,13.4%,29.9%,64.4%,83.7%,97.8%,6.74%,39.9%,-0.7%,13.5%,21.5%,65.5%,8.97%,37.6%,-0.45%,6.01%,-0.27%,
CCn1c(-c2nonc2N)nc2c(C#CC(C)(C)O)nc(O[C@@H](CN)c3ccccc3)cc21,3.51%,80.3%,15.8%,69.7%,44.8%,71.4%,96.3%,99%,54.7%,81.1%,3.68%,26.4%,73.5%,84.8%,49.2%,80.5%,8.23%,61.6%,9.02%,81.6%
Nc1nonc1-c1nc2cnccc2n1C1CCCCC1,0.3%,19.5%,2.45%,38.4%,31%,65.3%,42.3%,88.5%,8.45%,49%,-0.01%,4.76%,10.3%,55.2%,6.66%,33.7%,-0.73%,2.75%,-1.07%,
NC(=O)c1sc(-n2cnc3cc(C(F)(F)F)ccc32)cc1OCc1ccccc1Br,2.62%,2.16%,0.19%,1.07%,0.86%,-1.32%,3.02%,-0.28%,0.48%,2.52%,0.97%,0.63%,0.18%,0.55%,0.4%,0.57%,1.33%,1.94%,1.96%,1.95%
NS(=O)(=O)c1ccc(-c2ccc3c(NC(=O)C4CC4)n[nH]c3c2)cc1,2.67%,1.34%,0.82%,0.13%,-1.4%,-0.63%,3.31%,-0.1%,-1.07%,0.37%,1.06%,3.22%,1.13%,-0.43%,0.67%,1.78%,1.17%,1.47%,1.52%,1.63%
Fc1ccc(-c2ncn(C3CCNCC3)c2-c2ccnc(Oc3ccccc3)n2)cc1,0.7%,7.46%,-3.5%,-0.8%,0.95%,8.43%,3.65%,1.37%,0.03%,2.28%,0.81%,1.84%,1.21%,1.59%,1.22%,5.65%,-1.04%,0.79%,-1.14%,43.6%
NS(=O)(=O)c1ccc(N/C=C2\C(=O)Nc3ccc4ncsc4c32)cc1,20.8%,2.9%,1.26%,3.04%,-0.49%,,1.67%,6.53%,1.16%,5.52%,1.93%,2.78%,3.02%,6.57%,1.34%,3.28%,22.4%,67.3%,16.3%,6.91%
